From the OligoGym collection
Note: reference of the scale not given here.

These sequences were tested against NPC1L1 (assay: pooled miR-30 sensor sort-seq; sequence = guide strand). Details: shRNA.
TTGTCAGCTGTGGAGACTCGGG was tested, and the sensor-assay potency score (higher = more potent) was -1.23. Sequence TTGGGGTCCACCATCTTGCTTT has a sensor-assay potency score (higher = more potent) of -0.775. TTGATCTCGTCTTCCAGAGAGC showed a sensor-assay potency score (higher = more potent) of -1.19. With TTGGAGAGTGTCATGAGGCTTC the sensor-assay potency score (higher = more potent) was -0.0939. In the case of TAAAACACATTGGTGATCGTGT, the sensor-assay potency score (higher = more potent) is reported as 0.009. TTGGAGTCCACCATCACTCGGC gave a sensor-assay potency score (higher = more potent) of 0.203. In the case of TTGGTGATCGACAGACTCGCTT, the sensor-assay potency score (higher = more potent) is reported as 0.12. In the case of TTGTGTAAGGCTCACTCTGGGC, the sensor-assay potency score (higher = more potent) is reported as -1.01. Work on TTGTTGGGCAAGAAGTTGCTGA yielded a sensor-assay potency score (higher = more potent) of -0.757. Work on TTGATAGAACCTTCAAAGCTGT yielded a sensor-assay potency score (higher = more potent) of -0.451. With TTATGGAACTGCTCCACCGAGG the sensor-assay potency score (higher = more potent) was -0.788. In the case of TTGTGATAGGCCATGAACCTGG, the sensor-assay potency score (higher = more potent) is reported as -0.611.

The sequences below were run against NPEPL1 in the same assay as above. Details: shRNA.
For TCGCTCACCAGCATGCACCGGT, the sensor-assay potency score (higher = more potent) was -0.443. TTGTCTTTGAAACCCTGCTTGA gave a sensor-assay potency score (higher = more potent) of -0.575. TCGGTGTTCATCTCATTGCAGG gave a sensor-assay potency score (higher = more potent) of -1.16. Work on TAGAGGGGACAGCTGTCCGTGG yielded a sensor-assay potency score (higher = more potent) of -0.837. For TTCATGTCCGCCACAGCTGAGG, the sensor-assay potency score (higher = more potent) was -1.03. With TCGCAGACCATCACAATGCAGC the sensor-assay potency score (higher = more potent) was -1.2. TTGATTTCCACCGTCTTCCCTG was tested, and the sensor-assay potency score (higher = more potent) was -0.0975. With TTCGCTAAGCACTGCAATGTGG the sensor-assay potency score (higher = more potent) was -0.589. For TTGCAAGCATAGGACACGCCAT, the sensor-assay potency score (higher = more potent) was -0.766.
